Records with an inconclusive call do not appear. A call without a number means that no potency is given here. Calls of active or inactive are those of the source. The call rests on the fitted dose curve; in most records, active means well fitted inhibition curve with a large enough effect; inconclusive means small, poorly fitted or top-dose-only effect; inactive means flat fitted curve, though single readings scatter.
Potency means the concentration at half of the fitted maximal effect.

The nature of the experiment: P-glycoprotein substrates identified in KB-8-5-11 adenocarcinoma cell line, qHTS therapeutic library screen (AID 1346987). Further: nearly all actives have a fitted effect of over 65% in size. As to conditions: KB-8-5-11 (P-gp overexpressing) viability, CellTiter-Glo, 72 h; series mostly up to 44.5 µM. An excerpt:
The ATP-binding cassette transporters P-glycoprotein (P-gp) is known to limit brain penetration of many chemotherapy drugs. […] As such, we developed a high-throughput screen (HTS) to identify substrates of P-gp from a series of chemical libraries including the National Center for Advancing Translational Sciences Pharmaceutical Collection NPC, 2,816 compounds), testing a total of 10,804 compounds, most of which have known mechanisms of action. We used the CellTiter-Glo viability assay to test library compounds against the parental KB-3-1 human cervical adenocarcinoma cell line and the colchicine-selected sub-line KB-8-5-11 that over-expresses P-gp. KB-8-5-11 cells were also tested in the presence of a P-gp inhibitor (tariquidar) to assess reversability of transporter-mediated resistance. Of the tested compounds, a total of 90 P-gp substrates were identified including 55 newly identified P-gp substrates. Substrates were confirmed using an orthogonal killing assay against HEK-293 cells transfected with P-gp. As exemplars, we confirmed that […] (cyclin-dependent kinase inhibitor); AT9283, (Janus kinase 2/3 inhibitor); ispinesib (kinesin spindle protein inhibitor); gedatolisib (PKI-587, phosphoinositide 3-kinase/mammalian target of rampamycin inhibitor); GSK-690693 (AKT inhibitor); and KW-2478 (heat shock protein 90 inhibitor) were substrates , and direct ATPase stimulation was assessed. ABCG2 was also found to confer high levels of resistance to AT9283, GSK-690693 and gedatolisib, while ispinesib, AT7519 and KW-2478 were weaker substrates.
The HeLa derivative cell line, KB-3-1, and its colchicine-selected, P-gp-overexpressing subline, KB-8-5-11 were maintained in DMEM with 10% FCS and Pen/Strep with glutamine at 37 degree C in 5% CO2. For KB-8-5-11 cells, colchicine was added to the medium at a concentration of 100 ng/mL. HEK-293 cells transfected with empty vector (pcDNA) or vector containing human ABCB1 (MDR-19) or ABCG2 (R-5) have been described previously (Robey, Lin, Qiu, Chan & Bates, 2011) and were maintained in EMEM supplemented with 10% FCS, Pen/Strep and glutamine with 2 mg/ml G418 to select for the expression of the transporter. Cultures were confirmed to be free of mycoplasma infection using the MycoAlert Mycoplasma Detection Kit (Lonza, Walkersville, MD). For the screen, assay medium was identical to culture medium except for KB-8-5-11 where colchicine was excluded from the medium.
All cell lines were plated into 1536-well plates at 500 cells/well in 5 uL media. Compounds were then pinned in dose-response using a 1536-head pin tool (Kalypsis, San Diego, CA) and plates were incubated at 37 degree C in 5% CO2 for an additional 72 h. CellTiter-Glo reagent (Promega) was dispensed into the wells, incubated for 5 min and luminescence was read on a ViewLux instrument (Perkin-Elmer). Cytotoxic compounds were defined as those that yielded a curve class of -1.1, -1.2, -2.1, -2.2, -2.3, or -2.4, a maximum response of >50% and an AC50 of < 10 uM. Cherry-picked hits from screening analysis were tested with both the KB pair of cell lines, and the pcDNA (empty vector control) and MDR-19 (P-gp overexpressing) pair were tested, in the absence and presence of tariquidar.
For orientation: qHTS replaces the single test concentration by a dilution series.
`CCCCN1C[C@H](O)[C@@H](O)[C@H](O)[C@H]1CO`: the Potency entry is “inactive”. Turning to `CC(=O)Nc1ccc(OCC(O)CNC(C)C)cc1` (stereo not given), the Potency result is “inactive”. In the case of `CC(=O)O[C@H]1C[C@@H]2CC[C@@H]3[C@H](CC[C@@]4(C)[C@H]3C[C@H]([N+]3(C)CCCCC3)[C@@H]4OC(C)=O)[C@@]2(C)C[C@@H]1N1CCCCC1`, the Potency entry is “inactive”. Consider `CCOc1ccc(NC(C)=O)cc1`, for which the Potency entry was “inactive”. For `N=C(N)N1CCc2ccccc2C1` the value was “inactive”; for `Cc1cc2c(OCC(CNC(C)(C)C)OC(=O)c3ccccc3)cccc2[nH]1` (stereo not given), “inactive”. `COc1cc([C@H]2Oc3cc([C@H]4Oc5cc(O)cc(O)c5C(=O)[C@@H]4O)ccc3O[C@@H]2CO)ccc1O`: the Potency result was “inactive”. The result for `CC(C)(C)NCC(O)COc1cccc2c1C[C@H](O)[C@H](O)C2` (stereo not given in full) reads “inactive”; that for `NC(N)=NN=C(/C=C/c1ccc([N+](=O)[O-])o1)/C=C/c1ccc([N+](=O)[O-])o1`, 4.61 µM (active); that for `OCc1ccccn1`, “inactive”.

On to `CNCCc1ccccn1`, for which the Potency entry was “inactive”. On to `CN=C(N)NCCC[C@H](N)C(=O)O`, for which the Potency result is “inactive”. As to `CCC1NC(=O)c2cc(S(N)(=O)=O)c(Cl)cc2N1` (stereo not given), the Potency result was “inactive”. For `COc1ccc2c(c1)c1c3n2CCN(C)C3=NCC1` the value was “inactive”; for `CC(C)(C)NC[C@H](O)COc1cccc2c1CCCC2=O`, “inactive”.

On to `CC(C(=O)O)c1cccc(Oc2ccccc2)c1` (stereo not given), for which the Potency result was “inactive”. Regarding `CC(C)NCC(O)c1ccc2ccccc2c1` (stereo not given), the Potency result is “inactive”. With `FC(F)(F)C(F)(F)C(F)(F)C(F)(F)C(F)(F)C(F)(F)C(F)(F)C(F)(F)Br`, the Potency result was “inactive”.

Regarding `C#C[C@]1(OC(C)=O)CC[C@H]2[C@@H]3CCC4=C/C(=N/O)CC[C@@H]4[C@H]3CC[C@@]21CC`, the Potency is 6.51 µM (active). On to `CC(C)(C)CC(C)(C)c1ccc(O)c(-n2nc3ccccc3n2)c1`, for which the Potency result is “inactive”. As for `C[C@@]12C(=O)OC(=O)[C@]1(C)C1CCC2O1`, the Potency was 3.12 µM (active).

Regarding `NS(=O)(=O)c1cc2c(cc1Cl)NC(CC1CCCC1)NS2(=O)=O` (stereo not given), the Potency entry is “inactive”. On to `CCN1/C(=C/C=C/c2sc3ccccc3[n+]2CC)Sc2ccccc21`, for which the Potency was 18.4 µM (active). The result for `CCCCCCCCCCCCCCCC(=O)O` reads “inactive”; that for `Cn1c(=O)c2[nH]c(Br)nc2n(C)c1=O`, “inactive”. The result for `Cc1cccc(C)c1NC(=O)CN1CCCCCC1` reads “inactive”; that for `N#CCC(=O)NN`, “inactive”. Consider `CCOC(=O)c1c(N)sc2c1CCN(Cc1ccccc1)C2`, for which the Potency result was “inactive”. On to `CCCCCN=C(N)N/N=C/c1c[nH]c2ccc(OC)cc12`, for which the Potency result is “inactive”. The result for `O=C(O)Cc1csc(-c2ccc(Cl)cc2)n1` reads “inactive”. The result for `CC(=O)Nc1ccc(CC(=O)O)cc1` reads “inactive”; that for `Oc1c(Cl)cc(Cl)c(Cl)c1Cc1c(O)c(Cl)cc(Cl)c1Cl`, 2.06 µM (active).

Consider `CCOC(=O)[C@H](CCc1ccccc1)N[C@@H](C)C(=O)N1[C@H](C(=O)O)C[C@H]2CCCC[C@@H]21`, for which the Potency entry is “inactive”. The result for `CCCc1ncc(C[n+]2ccccc2C)c(N)n1` reads “inactive”. For the compound `CCN(CC)CCOC(=O)C1(c2ccccc2)CCCC1`, the Potency entry was “inactive”.

Take `C=C[C@H]1CN2CC[C@H]1C[C@@H]2[C@@H](O)c1ccnc2ccc(OC)cc12`: the Potency entry is “inactive”. In the case of `CC(C)Cc1ccc(CC(=O)O)cc1`, the Potency result was “inactive”. As for `C[N+]1(CC2COC(c3ccccc3)(C3CCCCC3)O2)CCCCC1` (stereo not given), the Potency result is “inactive”. As to `CCCCNC(=O)NS(=O)(=O)c1ccc(N)cc1`, the Potency entry is “inactive”.

Regarding `O=C(Oc1cccc2cccnc12)c1ccccc1`, the Potency result was “inactive”.

The values are drawn from PubChem BioAssay (NCATS).
